Screening data (PubChem)
PAX8 reporter: lowers PAX8-driven luciferase in RMG-I cells; RMG-I TPO-luciferase reporter, SteadyGlo, 24 h; inhibition, % at 12.6 µM; AID 652154; 360,000 tested, 1.2% active;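 active = mean replicate inhibition at least 60% with every replicate also reaching 60%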;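 note: luciferase light reporting Pax8 driven TPO promoter activity; plate controls were median of neutral control wells for no effect and mitoxantrone controls for full effect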
esBAF inh: SWI/SNF esBAF complex inhibition; reporter increase, % at 12.5 µM; 350,000 tested, 2% active; mouse ES cells, Bmi1-luciferase knock-in reporter, 24 h; 100% = twice the neutral-well signal; AID 602393; in the data active = activation above about 40%;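 note: 0% = median of the plate's neutral control wells and 100% = double that signal; a rise in the Bmi1 reporter signal indicates esBAF inhibition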
MITF TRPM1 HTS: increases MITF-driven TRPM1 promoter luciferase signal; SK-MEL-5 TRPM1-promoter luciferase, 24 h; % of positive control, neutral wells = 0; activation, % at 12.5 µM; 300,000 tested, 0.75% active; AID 588334;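 active = mean activation of at least 80% with every replicate also reaching 80%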;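 note: 0% = neutral control wells and 100% = parthenolide positive control wells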
EWS-Fli block: blocks EWS/Fli oncoprotein-driven transcription. A673 NR0B1-luciferase reporter, viability-normalised. inhibition, % at 12.6 µM. 350,000 tested, 0.67% active;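 active = mean inhibition of at least 50% after viability correction, with every replicate also passing that limit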;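 note: firefly luciferase signal divided by Alamar Blue viability fluorescence both relative to DMSO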
Wnt act: Wnt/beta-catenin pathway activation. Wnt/beta-catenin reporter cell assay, activator, plate reader. activation, % at 9.35 µM. 300,000 tested, 1.2% active; in the data active = activation above about 30%, passing the limit was not always enough;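 note: 0% = neutral control wells and 100% = positive control wells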
TRPM1 prom inh: reduces MITF-dependent TRPM1 promoter luciferase signal; AID 488899; SK-MEL-5 TRPM1 promoter luciferase, 24 h; inhibition, % at 12.5 µM; 330,000 tested, 0.83% active;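 active = mean inhibition across replicates of 60% or more, whatever share of single replicates reaches that level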
Numbers without * were called inactive; nt = no result shown. Only some compounds are listed: those with a hit (about 4% of all), similar ones and a draw of the others.

SMILES	PAX8 reporter	esBAF inh	MITF TRPM1 HTS	EWS-Fli block	Wnt act	TRPM1 prom inh
COc1ccc(CN(C)C[C@@H]2OCCCC[C@@H](C)Oc3ccc(NC(=O)Nc4c(C)noc4C)cc3C(=O)N([C@@H](C)CO)C[C@H]2C)cc1	-4.3	4.4	nt	-6.8	nt	nt
CCN(CC)c1ccc(C=Nc2cccnc2Cl)c(O)c1	-10.4	3.0	2.7	-6.3	1.0	-2.4
COc1cccc(C(=O)Oc2c(CN3CCOCC3)cc(Cl)c3cccnc23)c1	nt	-24.9	-65.9	nt	nt	67.1*
C[C@@H]1CN([C@@H](C)CO)C(=O)c2cc(NS(=O)(=O)c3ccc(F)cc3)ccc2O[C@@H]1CN(C)Cc1ccc(C(F)(F)F)cc1	106.9*	3.8	nt	75.3*	nt	nt
N#C/C(=C\c1ccc(N2CCCCC2)o1)C(=O)Nc1cccc(Br)c1	-20.6	nt	3.6	nt	37.9*	0.3
Oc1nc(Nc2ccccc2)sc1/C=C1\C=Nc2ccccc21	-54.4	61.5*	88.2*	-102.1	23.1	-91.0
C[C@@H]1CCCCO[C@@H](CN(C)S(=O)(=O)c2cn(C)cn2)[C@H](C)CN([C@H](C)CO)C(=O)c2cc(NS(=O)(=O)c3cccs3)ccc2O1	-14.9	3.3	nt	-9.4	nt	nt
CC(=O)NC(c1ccc(Cl)cc1Cl)c1ccc2cccnc2c1O (stereo not drawn)	83.3*	-28.1	nt	46.6	-1.0	51.6
CCN(CC)c1ccc(NC(=O)c2cnn(CC)c2)cc1	nt	53.6*	14.4	nt	nt	-14.2
O=C(NCC[C@@H]1CC[C@@H](NC(=O)c2ccc3c(c2)OCO3)[C@@H](CO)O1)Nc1cc(F)ccc1F	-16.7	14.3	nt	-1.5	nt	nt
CN1C(=O)c2cc(NC(=O)C3CCCC3)ccc2OC[C@H]2O[C@H](CC(=O)NCC(F)(F)F)CC[C@@H]21	0.8	-2.9	nt	-2.5	nt	nt
COCCCNC(=O)c1ccc2nc(Cc3ccc(OC)cc3)oc2c1	-135.4	70.6*	39.9	-99.1	8.1	-39.4
O=C(CCc1ccccc1)Nc1cccc(NC(=O)CCc2ccccc2)c1	nt	6.3	-1.1	-3.4	-1.7	1.8
CC=Cc1ccc2n(c1=O)C[C@@H]1[C@@H](CO)[C@H](C(=O)Nc3ccc(-c4ccccc4)cc3)N(CC)[C@H]21 (mixture of isomers)	nt	20.8	nt	3.9	nt	nt
COc1ccc(C(=O)NN/C(C)=C/C(=O)c2ccccc2)cc1	25.7	13.9	nt	3.9	1.5	-0.2
O=C(NCC[C@@H]1CC[C@@H](NS(=O)(=O)c2ccccc2F)[C@@H](CO)O1)c1ccc(F)cc1	-0.1	-2.7	nt	-4.3	nt	nt
O=C(O)c1cccc(NC(=S)N/N=C/c2ccccn2)c1	31.7	nt	-62.1	19.4	25.8	63.1*
CC(C1CC1)N(Cc1ccccc1)C(=S)Nc1cccc(C(F)(F)F)c1 (stereo not drawn)	118.1*	nt	-12.9	3.4	-2.7	11.5
O=C(c1cccc(F)c1)N1CC(=O)N2[C@@H](CO)[C@@H](c3ccc(C4=CCCC4)cc3)[C@@H]2C1	-24.9	nt	nt	-8.7	nt	nt
COCCNc1nc(Oc2ccc(NC(C)=O)cc2)c2sc(-c3ccccc3)cc2n1	-47.0	nt	nt	-9.5	-5.5	nt
C/C=C/c1ccc([C@H]2[C@@H](CO)N3C(=O)CN(S(=O)(=O)c4cccc(F)c4)C[C@H]23)cc1	nt	nt	nt	17.4	nt	nt
CCc1ccc(CNC(=O)Cc2ccc(NC(=O)C3=C(C)OCCS3)cc2)cc1	11.3	20.5	12.9	22.4	7.4	-10.9
CN(C)CCNC(=O)c1cc2c(s1)-c1ccc(Cl)cc1SC2	93.5*	-0.5	-98.8	35.4	7.4	99.8*
CCC(=O)N1CCN(c2ccc(NC(=O)c3ccc([N+](=O)[O-])o3)cc2)CC1	89.8*	nt	-78.2	53.9*	-6.3	79.9*
Cc1ccc2cc(CCNC(=O)c3ccco3)c(=O)[nH]c2c1	nt	26.0	103.2*	nt	nt	-89.6
O=C(c1ccc(F)cc1)N1CC(=O)N2[C@H](CO)[C@@H](c3ccc(C#CC4CC4)cc3)[C@H]2C1	-2.5	nt	nt	3.5	nt	nt
O=C(c1cccnc1)N1CC[C@@H]2[C@H](CO)Nc3ccc(C#Cc4cccnc4)cc3[C@@H]21	-4.1	-2.4	nt	-5.9	nt	nt
O=C(Nc1cccc(NC(=O)c2ccccc2Cl)c1)c1ccc([N+](=O)[O-])o1	98.2*	4.2	-76.9	38.0	-12.9	76.8*
COc1ccc2cc3c(N)nn(C(=O)Cc4c[nH]c5ccccc45)c3nc2c1	8.4	nt	-54.5	21.9	-11.9	63.4*
O=C(C1CCC1)N1CC(=O)N2[C@@H](CO)[C@@H](c3ccc(C#CCc4ccccc4)cc3)[C@@H]2C1	10.8	nt	nt	6.2	nt	nt
